Source: PubChem
An excerpt weighted towards active compounds, which were near 9.3% of everything screened.
SMN2 splice up: enhancers of SMN2 splice variant expression | HEK293 SMN2-luciferase splicing reporter, luminescence, 30-36 h | Potency, µM (highest dose often 46.1 µM), without a hit: at the top dose activity change, positive = activation, most hits filed as activators | actives 2.8% (n = 210,000) | AID 1458; note: % of control where 0% means no effect; nearly all actives have a fitted effect of over 55% in size
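HEK293 cells carry an SMN2 minigene-luciferase reporter in which exon 7 inclusion puts luciferase in frame. Cells were seeded at 2000 cells/well, attached for 10-12 hours, then exposed to compounds for 30-36 hours at 37C before ONE-Glo luminescence.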
Rab9 promoter act: activators of Rab9 promoter; Huh7 Rab9 promoter-luciferase reporter, luminescence, 24 h; Potency, µM (top dose mostly 9.22 µM), for inactives: top-dose activation, negative = inhibition, most hits filed as activators; actives 2.8% (n = 320,000); AID 485297; note: % of control where 0% means no effect; nearly all actives have a fitted effect of over 60% in size
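Cells were plated at 1500 per well in reduced-serum medium with 10% FBS and left 2 h. Compound in DMSO was then added for 24 h at 37 °C. Reporter signal was read by luminescence after 10 min with luciferase detection reagent.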
ELG1 genotox: genotoxicity induction in ELG1-luciferase HEK293T cells. actives 1.3% (n = 330,000). Potency, µM (highest dose often 46 µM), for inactives: top-dose activity change, positive = activation, hits mostly activators. HEK293T ELG1-luciferase reporter, luminescence, 16 h; note: % of control where 0% means no effect; nearly all actives have a fitted effect of over 60% in size
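Genotoxic stress is detected as increased luminescence from luciferase-tagged ELG1 in HEK293T cells, measured with ONE-Glo after a 16 hr treatment at 37 °C.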
FLuc counter: firefly luciferase modulation, counter-screen for miR-21 project; P08659; purified FLuc, Km substrates, luminescence inhibition; Potency, µM (highest dose often 57.5 µM), without a hit: at the top dose activity change, negative = inhibition, hits mostly inhibitors; actives 6.9% (n = 360,000); AID 588342;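 note: plate controls were vehicle for no effect and reference inhibitor for full effect; nearly all actives have a fitted effect of over 55% in size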
Target sequence (P08659 whole entry, looked up): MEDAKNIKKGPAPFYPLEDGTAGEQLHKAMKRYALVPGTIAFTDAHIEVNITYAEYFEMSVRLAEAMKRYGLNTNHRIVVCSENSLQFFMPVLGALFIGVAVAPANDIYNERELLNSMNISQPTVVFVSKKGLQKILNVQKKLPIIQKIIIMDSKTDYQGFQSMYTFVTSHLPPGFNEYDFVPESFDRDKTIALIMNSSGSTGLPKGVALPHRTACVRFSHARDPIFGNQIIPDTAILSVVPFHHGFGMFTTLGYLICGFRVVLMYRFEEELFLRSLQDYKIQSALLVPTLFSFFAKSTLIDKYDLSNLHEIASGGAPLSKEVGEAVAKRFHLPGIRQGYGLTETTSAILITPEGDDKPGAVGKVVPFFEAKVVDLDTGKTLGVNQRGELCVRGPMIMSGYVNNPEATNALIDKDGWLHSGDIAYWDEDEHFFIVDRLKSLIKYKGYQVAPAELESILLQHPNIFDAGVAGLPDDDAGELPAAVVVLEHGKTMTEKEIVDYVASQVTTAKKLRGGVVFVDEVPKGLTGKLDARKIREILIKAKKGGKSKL
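Purified P. pyralis luciferase (10nM final) with 10uM D-luciferin and 10uM ATP (Km levels) in 50mM Tris acetate pH 7.5, 10mM Mg acetate, 0.01% Tween-20, 0.05% BSA; qHTS 6-point titration, ~60 µM downward; luminescence read.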
ELG1 repair inh: blocks ELG1-dependent DNA repair in HEK293T cells; HEK293T ELG1-luciferase reporter, luminescence, 16 h; DNA damage induced by 5-fluorouridine; Potency, µM (highest dose often 46.1 µM), for the others: top-dose activity change, negative = inhibition, usual class: inhibitors; actives 2.3% (n = 330,000); AID 504467; note: % is set by controls: 0 for no effect and ±100 for the full control effect; nearly all actives have a fitted effect of over 55% in size
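Cells (2,000 per well) received 5-fluorouridine plus test compound or DMSO and were incubated 16 hr at 37 °C, 5% CO2. Luciferase activity was read by luminescence 30 min after ONE-Glo addition; signal suppression marked inhibition of damage-induced ELG1 function.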
NPC1 prom act: NPC1 promoter activation; Huh7 NPC1 promoter luciferase reporter, 24 h; Potency, µM (doses to about 9.22 µM), for inactives: at the highest dose activation, usual class: activators; actives 2.4% (n = 320,000); note: % of control where 0% means no effect; nearly all actives have a fitted effect of over 60% in size
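Luminescence read-out of NPC1 promoter-driven luciferase in stably transfected Huh7 cells; compounds delivered in DMSO and left 24 h at 37C, 5% CO2, qHTS titration format.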
An asterisk follows results filed as active; [ ] = another dose, or the depositor's remark. Calls come from the whole dose curve; as a rule, active = well fitted curve in the direction sought with a large enough effect; inconclusive = small, poorly fitted or top-dose-only effect, or another doubt; inactive = no such curve, though single readings can be large; an effect the other way counts as inactive or inconclusive. Potency is the fitted concentration of half-maximal effect.

How did COc1ccc(C/C(C)=N/NC(=S)Nc2ccc(C(C)C)cc2)cc1 do in these assays?
SMN2 splice up: -21.1%; Rab9 promoter act: -3.2%; ELG1 genotox: -0.7%; FLuc counter: inconclusive; ELG1 repair inh: -4.0%; NPC1 prom act: 0.0%

What do the screens show for `COCCNC(=O)[C@H](C)/C=C(\c1cccnc1)C(NC(=O)OCc1ccccc1)c1ccc(C(=O)OC)cc1` (some centres not stated)?
SMN2 splice up: -4.5%

How did CCN(CC)c1ccc(-c2nn3c(-c4ccccc4OC)nnc3s2)cc1 do in these assays?
SMN2 splice up: -40.8%; Rab9 promoter act: -20.1%; ELG1 genotox: -16.6%; FLuc counter: 19µM*; ELG1 repair inh: inconclusive; NPC1 prom act: -17.8%

How did Cc1csc(Nc2ccc(Cl)cc2)n1 do in these assays?
SMN2 splice up: inconclusive; Rab9 promoter act: inconclusive; ELG1 genotox: inconclusive; FLuc counter: 12µM*; ELG1 repair inh: inconclusive; NPC1 prom act: inconclusive

How did COc1ccc(OC(=O)COc2ccc(C)cc2)cc1 do in these assays?
SMN2 splice up: 3.4%; Rab9 promoter act: -0.8%; ELG1 genotox: 5.3%; FLuc counter: inconclusive; ELG1 repair inh: -6.6%; NPC1 prom act: 15.3%

What do the screens show for `CC(C)COc1cccc(-c2cc(C(=O)N/N=C/c3ccncc3)c3ccccc3n2)c1`?
Rab9 promoter act: -2.8%; ELG1 genotox: -8.2%; FLuc counter: 0.953µM*; ELG1 repair inh: inconclusive; NPC1 prom act: -3.7%

Results for COc1cc(NC(=O)c2ccccc2Cl)ccc1NC(=O)c1cccs1 ?
SMN2 splice up: 22.4µM*; Rab9 promoter act: 2.82µM*; ELG1 genotox: inconclusive; FLuc counter: 13.5µM*; ELG1 repair inh: inconclusive; NPC1 prom act: inconclusive

How did CCCn1nc(C(=O)N2CCN(S(=O)(=O)c3ccc(C)c(C)c3)CC2)c2ccccc2c1=O do in these assays?
Rab9 promoter act: -5.2%; ELG1 genotox: -8.6%; FLuc counter: -0.2%; ELG1 repair inh: 23.1µM*; NPC1 prom act: -1.0%

Results for COc1ccc(N/C=C/C(=O)C(C)(C)C)cc1 ?
Rab9 promoter act: -3.5%; ELG1 genotox: 10.0%; FLuc counter: 12µM*; ELG1 repair inh: 2.3%; NPC1 prom act: -0.3%

Results for COc1ccc(/C=C/C(=O)OCC(=O)Nc2c(C)cccc2C)cc1 ?
SMN2 splice up: 0.8%; Rab9 promoter act: -6.7%; ELG1 genotox: 0.1%; FLuc counter: -3.5%; ELG1 repair inh: 8.0%; NPC1 prom act: -5.2%

What do the screens show for `CCCS(=O)(=O)N1CC(=O)N(c2ccccc2C)C(C)(C(=O)NC2CCCC2)C1` (configuration not stated)?
FLuc counter: -5.4%

How did COc1ccc(-c2[nH]ncc2/C=N\NC(=O)c2cccs2)cc1OC do in these assays?
Rab9 promoter act: -2.7%; ELG1 genotox: 0.9%; FLuc counter: 19µM*; ELG1 repair inh: 0.0%; NPC1 prom act: 1.5%

Results for Cc1ccc2[nH]c(C(=O)Nc3ccccc3)cc2c1 ?
FLuc counter: 2.13µM*

How did O=C(O)COCC(=O)Nc1ccc2c(c1)oc1ccccc12 do in these assays?
Rab9 promoter act: -0.4%; ELG1 genotox: 1.1%; FLuc counter: 16.9µM*; ELG1 repair inh: 16.6%; NPC1 prom act: -1.6%

Results for CCn1cc(CN2CCCC(CNC(=O)COc3ccccc3OC)C2)c(C)n1 (configuration not stated) ?
Rab9 promoter act: -1.8%; ELG1 genotox: -1.0%; FLuc counter: -5.1%; ELG1 repair inh: 26.8%; NPC1 prom act: 0.0%

What do the screens show for `COc1ccc(/C=C/C(=O)Nc2ccccc2C(=O)O)cc1`?
SMN2 splice up: 3.98µM*; Rab9 promoter act: 3.16µM*; ELG1 genotox: inconclusive; FLuc counter: 0.426µM*; ELG1 repair inh: inconclusive; NPC1 prom act: 0.447µM*

What do the screens show for `Cc1oc(C(=O)Nc2ccc(C(=O)O)cc2)cc1COc1ccccc1`?
SMN2 splice up: -0.6%; Rab9 promoter act: 13.3%; ELG1 genotox: 8.5%; FLuc counter: 10.7µM*; ELG1 repair inh: inconclusive; NPC1 prom act: 0.5%
